Screens: PubChem, NMMLSC
VLA-4 antagonist = inhibitors of LDV-FITC ligand binding to Mn2+-activated human VLA-4 integrin | P13612 | Jurkat cells, LDV-FITC binding with Mn2+, flow cytometry; 100% = Mn2+-driven binding gain fully reversed | inhibition, % at 10 µM (by protocol) | 0.2% of 24,000 active;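 active = inhibition above 50%; inconclusive = compound itself fluorescent, judged against control cell fluorescence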;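 note: 0% = Mn2+ stimulated cells lacking compound and 100% = ligand binding without Mn2+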
FPR binder = binds the human formylpeptide receptor FPR | 0.74% of 24,000 active | inhibition, % (test concentration not listed) | FPR-expressing cells, fluorescent ligand binding, flow cytometry | AID 440;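 note: 0% = buffer wells and 100% = receptor blocker peptide wells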
26S disassembly = blocks ATP-dependent breakdown of the yeast 26S proteasome. 0.2% of 24,000 active. inhibition of disassembly, % (no concentration beside the values). anti-FLAG beads, GFP-proteasome disassembly, flow cytometry;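 active = inhibition of disassembly above about 33%, limit read from the data; inconclusive = likely self-fluorescent, control bead median signal at least 40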;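 note: plate controls were ATP control with full disassembly for no effect and ATP-gamma-S intact proteasomes for full effect; higher percent means more bead fluorescence retained so stronger block of disassembly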
FPRL1 binder = binds the human formylpeptide receptor-like-1 FPRL1; AID 441; FPRL1-expressing cells, fluorescent ligand binding inhibition, flow cytometry; 0.3% of 24,000 active; inhibition, % (concentration not given with the values); P25090;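 note: 0% = buffer alone and 100% = receptor blocker peptide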
Target sequence (P25090 whole entry, looked up): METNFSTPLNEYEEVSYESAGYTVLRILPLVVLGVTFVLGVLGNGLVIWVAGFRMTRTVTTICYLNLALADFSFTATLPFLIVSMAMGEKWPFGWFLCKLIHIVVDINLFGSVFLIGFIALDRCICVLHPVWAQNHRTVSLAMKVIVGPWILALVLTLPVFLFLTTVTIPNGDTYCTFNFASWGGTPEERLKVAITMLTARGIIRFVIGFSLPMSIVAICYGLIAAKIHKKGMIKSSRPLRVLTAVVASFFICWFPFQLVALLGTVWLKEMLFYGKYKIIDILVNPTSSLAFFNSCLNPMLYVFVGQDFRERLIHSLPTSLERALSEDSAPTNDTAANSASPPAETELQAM
VLA-4 agonist = allosterically activates the human VLA-4 integrin. activation, % at 10 µM (by protocol). 24,000 tested, under 10 active. P13612. Jurkat cells, LDV-FITC binding, flow cytometry;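 active = fluorescent ligand binding to cells raised by more than 40% of the manganese-induced maximum; inconclusive = compound's own fluorescence above 85% of the ligand control signal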;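 note: 0% = ligand binding without compound and 100% = manganese-stimulated maximal binding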
Autofluor Jurkat = compound fluoresces in Jurkat cells, VLA-4 screen interference | compound autofluorescence, flow cytometry; hits give high values; 1 = vehicle-only cell background | fluorescence ratio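 (tested at 10 µM compound in the well)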 | 0.61% of 24,000 active | AID 576;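 active = fluorescence ratio above 2.44, which is 1 plus 3 SD of all ratios; inconclusive = signal too bright to measure linearly, ratio around 10 or more; inactive = fluorescence ratio below 2.44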;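 note: green fluorescence of cells measured with 488 nm excitation and 530 nm emission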
Starred values were filed as active, the others as inactive; ? = inconclusive; · = not tested or not shown. An excerpt weighted towards active compounds, which were near 1.9% of everything screened. Cut-off read from the data, not from the text of the source, unless noted: active = inhibition above about 30%; inconclusive = no clear call, values can overlap the other calls; inactive = below that.

SMILES	VLA-4 antagonist	FPR binder	26S disassembly	FPRL1 binder	VLA-4 agonist	Autofluor Jurkat
O=C(NCc1cccnc1)C1c2ccccc2C(=O)N1C1CCCCCCC1 (stereo not given)	20	48*	0	13	-20	1
Cc1oc2cc(O)cc(O)c2c(=O)c1-c1ccc2c(c1)OCCCO2	·	31*	·	23	·	·
CCOc1ccc(/C(O)=C2/C(=O)C(=O)N(CC3CCCO3)C2c2ccco2)cc1 (stereo not given)	·	48*	·	26	·	·
Cn1cccc1Cc1nnc(SCC(=O)Nc2nccs2)n1CCc1ccccc1	8	10	3	6	6	0.92
Cc1noc(C)c1S(=O)(=O)N1CCC(C(=O)N2CCN(c3ccccc3Cl)CC2)CC1	9	0	-3	-11	2	0.98
COc1ccccc1N1CCN(c2nc(-c3ccccc3)cc(C(F)(F)F)n2)CC1	-10	-6	0	·	6	0.9
O=C(NCc1cccnc1)C1c2ccccc2C(=O)N1C1CCCCCC1 (stereo not given)	?	62*	1	25	?	1.1
Cc1cc(NC(=O)C2CCN(S(=O)(=O)c3cnc[nH]3)CC2)ccc1Br	?	-8	0	-5	?	1.3
CCCN1Cc2cccc(C(=O)Nc3ccc(CN4CCCC4)cc3)c2C1=O	-2	0	102*	-5	1	1
CC(C)NS(=O)(=O)c1cccc2nsnc12	-10	3	1	-4	-3	1.1
COc1cccc(NS(=O)(=O)c2ccc(Br)s2)c1	?	?	2	?	?	2.9*
CCCCC1C(=O)N(c2ccccc2)N(c2ccccc2)C1=O	80*	50*	1	0	-43	0.97
CCN1C(=O)c2cccc3c(NC(=O)c4ccc(S(=O)(=O)N(C)C)cc4)ccc1c23	-10	-4	1	-4	6	1.1
COc1ccc(-n2nc3c(c2NC(=O)c2cc4ccccc4oc2=O)CS(=O)(=O)C3)cc1	12	2	-3	-4	-7	1.1
COc1ccc(-c2cc(C(F)(F)F)nc(N3CCN(C)CC3)n2)cc1OC	·	-11	·	0	·	·
CCn1c(C)cc(=S)c2ccccc21	5	5	2	-2	-1	1.5
COc1cc(C2/C(=C(\O)c3ccc4c(c3)CC(C)O4)C(=O)C(=O)N2CCCn2ccnc2)ccc1O (stereo not given)	·	44*	·	33*	·	·
CCOC(=O)c1ccc(NC(=O)Nc2ccc3c4c(cccc24)C(=O)N3CC)cc1	?	-18	1	48*	?	3.1*
COc1ccc(C2/C(=C(/O)c3ccc4c(c3)CC(C)O4)C(=O)C(=O)N2CCN2CCOCC2)cc1 (stereo not given)	·	2	·	0	·	·
O=C(Nc1nnc(-c2ccccc2Cl)o1)c1ccc(S(=O)(=O)N2CCCCCC2)cc1	-10	31*	1	-5	2	1.1
CC1(C)CC(=O)C2=C(C1)Nc1ccccc1N=C2	1	-10	1	0	-2	1.1
CCOC(=O)c1cn2c3c(c(F)c(F)c(F)c3c1=O)SC(N1CCCC1)=N2	?	?	1	?	?	?
COc1ccc(OC)c(C(=O)c2nc3c(n2O)CCCCC3)c1	2	54*	1	52*	-6	1.1
CCN(CCNC(=O)C1CCN(c2nnc(-n3cccc3)s2)CC1)c1ccccc1	21	10	3	3	-5	1
CCN(Cc1ccccc1)S(=O)(=O)c1ccc(C(=O)Nc2nnc(-c3ccccc3OC)o2)cc1	?	-8	-1	-2	?	1.4
SMILES	VLA-4 antagonist	FPR binder	26S disassembly	FPRL1 binder	VLA-4 agonist	Autofluor Jurkat
O=C1c2ccccc2-c2nccnc21	-17	4	-2	11	0	1.1
CCC(Sc1nc2c(c(=O)[nH]1)CCC2)C(=O)Nc1cccc(OC)c1 (stereo not given)	0	62*	1	-2	-10	1.1
Cc1[nH]n2c(=O)cc(-c3ccc([N+](=O)[O-])cc3)nc2c1-c1ccccc1	·	70*	·	47*	·	·
CCc1ccc2nc(NC(=O)CSCc3c(C)noc3C)sc2c1	-4	-3	-2	4	-2	1.1
CCCN(CCC)CCCNS(=O)(=O)c1ccc2c(c1)oc(=O)n2C	?	-12	1	-10	?	3.7*
CCOc1ccc2nc(C)cc(C(=O)O)c2c1	2	-4	-1	8	7	1
COc1ccc(-c2cc(C(F)(F)F)nc(N3CCN(c4ccccc4)CC3)n2)cc1OC	-7	68*	1	16	5	0.98
O=C(NC1CCCC1)C1c2ccccc2C(=O)N1C1CCCCC1 (stereo not given)	4	12	2	5	1	1.1
NC1=CC(=O)c2cccc3cccc1c23	?	-3	6	-29	?	3.5*
O=C(NCCN1CCOCC1)C1CC(=O)N(c2ccc(F)c(Cl)c2)C1 (stereo not given)	-7	-3	-1	-4	4	1.1
CC(C(=O)Nc1ccccc1-c1ccccc1)N1CCN(C(=O)c2ccco2)CC1 (stereo not given)	-14	3	-1	-6	6	0.99
Nc1ccc(Nc2ccccc2N)cc1	?	3	?	47*	?	5.2*
CC1(C)COCN1S(=O)(=O)c1ccc(C(=O)Nc2nnc(-c3ccc(Cl)s3)o2)cc1	39	6	2	-6	-4	1.2
CCOC(=O)Cc1cc(=O)n2[nH]c(C)c(-c3ccc(OC)cc3)c2n1	-8	44*	0	1	-2	1.1
O=C(Nc1nonc1NC(=O)C1CCCCC1)C1CCCCC1	-11	9	-3	-3	5	1
COC(=O)Cc1cc(=O)n2[nH]c(C)c(-c3ccccc3)c2n1	·	5	·	2	·	·
CCOC(=O)c1ccc(N2Cc3cc(C)c(C)cc3C2)cc1O	-13	-3	0	2	-2	1
CCCCOc1ccc(-c2nnn(CC(=O)NCc3ccco3)n2)cc1	-10	-8	0	-3	4	1.1
COc1ccc(-c2c(C)oc3c(CN4CCN(CCO)CC4)c(O)ccc3c2=O)cc1OC	·	31*	·	28	·	·
COc1ccc(C(=O)N2CCN(C3CCCCC3)CC2)c(OC)c1	-20	2	-1	0	4	1.1
COC(=O)c1ccc2c(c1)N(Cc1nc(-c3cccc(Cl)c3)oc1C)C(=O)C1CCCN21 (stereo not given)	9	0	81*	-7	8	1.2
